# Laboratory results reported in PubChem BioAssay.
# Activity calls are given as the source filed them. Unless noted, no rule for the calls is given here.
# Key:
# [1] = tested on: XIP peptide (Xip251-270) binding; test: XIP fragment 251-270 binding compounds – biochemical, small-molecule microarray, fluorescence 635/667 nm, 0.1 µg/mL protein, primary screen (AID 1182); details: fluorescent protein binding, 635 nm, higher = more signal, called active from +8 up or from −8 down
# XIP peptide (Xip251-270) = test: compounds binding XIP fragment 251-270 – biochemical, small-molecule microarray, fluorescence 635/667 nm, 0.5 µg/mL protein, primary screen (AID 1183); details: fluorescence 635 nm, higher = more signal
# [2] = blood-stage malaria parasite viability loss – strain 3D7, DAPI fluorescence, 100 nL, primary screen (AID 1184);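 also: parasites grown inside human red blood cells in medium with human serum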; details: P. falciparum 3D7 growth, 3 d, higher = more signal
# [3] = biological target: Homeobox protein Hox-A13 (Mus musculus) (UniProt Q62424); test: disruptors of Hoxa13 oligonucleotide interaction – biochemical, fluorescence polarization, labeled oligonucleotide, primary screen (AID 1185); details: Hoxa13:DNA binding, 15 min, higher = more signal, called active from +8 up or from −8 down
# Sequence of Homeobox protein Hox-A13 (Mus musculus) (Q62424 whole entry, looked up): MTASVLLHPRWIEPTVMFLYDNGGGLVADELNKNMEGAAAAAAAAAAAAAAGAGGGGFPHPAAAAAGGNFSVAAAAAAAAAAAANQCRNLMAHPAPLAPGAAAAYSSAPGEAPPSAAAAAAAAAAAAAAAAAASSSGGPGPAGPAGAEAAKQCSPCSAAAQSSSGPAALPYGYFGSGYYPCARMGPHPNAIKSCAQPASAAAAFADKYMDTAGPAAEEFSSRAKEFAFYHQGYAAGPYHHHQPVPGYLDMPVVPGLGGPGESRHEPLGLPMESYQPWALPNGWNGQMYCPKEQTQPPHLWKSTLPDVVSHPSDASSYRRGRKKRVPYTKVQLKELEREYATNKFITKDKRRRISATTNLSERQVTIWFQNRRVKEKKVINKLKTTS
# [4] = blockers of DNA damage checkpoint Chk1 activation – imaging, HeLa, hydroxyurea, phospho-Chk1 antibody, percent positive cells, primary screen (AID 1186); details: hydroxyurea-induced phospho-Chk1 immunofluorescence imaging, higher = more signal
# [5] = blockers of DNA damage checkpoint Chk1 activation – imaging, HeLa, hydroxyurea, phospho-Chk1 nuclear intensity, primary screen (AID 1187); details: hydroxyurea-induced phospho-Chk1 immunofluorescence imaging, higher = more signal
SMILES,composite z-score [1],composite z-score (XIP peptide (Xip251-270)),z-score [2],z-score [3],z-score [4],z-score [5]
CC(C)(C)N1CC=CC23O[C@@H]4/C=C\CCCOC(=O)C4[C@H]2C(=O)N(CCCO)[C@@H]3C1=O (some centres not stated),-0.12 (inactive),-0.774,0.426,-5.57 (inactive),-0.0351 (inactive),0.0939 (inactive)
COC(=O)[C@@]1(Cc2ccccc2)[C@H]2c3cc(C(=O)N(C)C)n(Cc4ccc(S(C)(=O)=O)cc4)c3C[C@H]2CN1C(=O)c1ccccc1,1.22 (inactive),0.721,-1.5,-5.44 (inactive),0.492 (inactive),0.38 (inactive)
C=CCC(OC(C)=O)[C@@H]1[C@@H](N(Cc2cccc3ccccc23)C(=O)Cc2ccc(OC)cc2)c2cc(OCCCO)ccc2N1C(=O)Cc1ccc2ccccc2c1 (some centres not stated),-0.559 (inactive),0.296,-1.91,-2.41 (inactive),0.42 (inactive),0.512 (inactive)
C[N+](C)(C)CCCC[C@@H]1NC(=O)[C@@H]2C[C@H](C(=O)NCc3ccc(F)cc3)[C@H](c3ccc(O)cc3)N2C1=O,0.744 (inactive),0.0664,0.269,-0.882 (inactive),0.0551 (inactive),0.0892 (inactive)
[N-]=[N+]=NCc1ccccc1[C@@H]1OC(c2ccc(OCCCO)cc2)=N[C@]1(Cc1ccccc1N=[N+]=[N-])C(=O)O,1.21 (inactive),0.722,-1.9,-3.59 (inactive),0.277 (inactive),0.585 (inactive)
C=CCOC(=O)[C@@H]1[C@H]2C(=O)O[C@H](c3ccccc3)[C@H](c3ccccc3)N2[C@H](c2ccc(OCCOC(=O)[C@H]3C[C@H]4C(=O)N5CCC[C@H]5C(=O)N4[C@H]3c3cccc(OCCO)c3)cc2)[C@@]12C(=O)Nc1ccc(I)cc12,0.781 (inactive),0.875,-0.441,0.634 (inactive),-0.479 (inactive),-0.434 (inactive)
COC(=O)C(CC#Cc1ccc2c(c1)[C@]1(C(=O)N2)[C@H](C(=O)N2CCc3cc(OC)c(OC)cc3C2)[C@H]2C(=O)O[C@H](c3ccccc3)[C@H](c3ccccc3)N2[C@@H]1c1ccccc1OCCO)C(=O)OC,0.254 (inactive),0.796,-2.23,2.81 (inactive),-0.0915 (inactive),0.0536 (inactive)
O=C1C2C=CC(C(O)C3CCCCC3)N(n3cnnc3)C2C(=O)N1Cc1ccccc1 (configuration not stated),0.534 (inactive),-0.0061,-0.902,-1.8 (inactive),0.359 (inactive),-0.394 (inactive)
O=C1N(CCS(=O)(=O)c2ccccc2)c2ccccc2C[C@]12N=C(c1ccc(OCCCO)cc1)O[C@@H]2c1ccccc1,0.412 (inactive),0.811,-2.3,-4.51 (inactive),-0.36 (inactive),-0.357 (inactive)
N#Cc1ccc(C(O)C2C=CC3C(=O)NC(=O)C3N2Nc2ccc(Cl)cc2Cl)cc1 (configuration not stated),1.42 (inactive),0.0653,0.684,-5.63 (inactive),0.731 (inactive),0.688 (inactive)
CCOC(=O)C[C@H]1[C@H](OC(=O)c2ccccc2-c2ccccc2)[C@@H](NC(=O)C2CCCCC2)c2cc(OCCCO)ccc2N1C(=O)c1ccc2ccccc2n1,0.181 (inactive),0.727,0.433,-3.33 (inactive),0.0664 (inactive),-0.108 (inactive)
COCCOC(=O)N1C(=O)[C@@]2(c3cc(C#CCC(C(=O)OC)C(=O)OC)ccc31)[C@H](C(=O)Nc1nc3ccccc3s1)[C@H]1C(=O)O[C@H](c3ccccc3)[C@H](c3ccccc3)N1[C@@H]2c1ccc(OCCO)cc1,1.7 (inactive),0.768,-1.85,1.46 (inactive),-0.0393 (inactive),0.611 (inactive)
CC(C)=CCCC(C)=CC(O)C1C=CC2C(=O)NC(=O)C2N1Nc1ccccn1 (configuration not stated),0.113 (inactive),0.628,0.563,-4.67 (inactive),0.282 (inactive),-0.0205 (inactive)
CCCN1C(=O)[C@]2(CCC(=O)OC(C)(C)C)N=C(c3ccc(OCCCO)cc3)O[C@@H]2c2ccccc21,0.55 (inactive),0.601,-2.33,-3.37 (inactive),-0.292 (inactive),-0.312 (inactive)
CC(C)N1C(=O)c2ccccc2[C@](C)(C(=O)NCC(F)(F)F)[C@@H]1c1ccc(CO)cc1,0.112 (inactive),0.464,-0.805,-1.98 (inactive),0.256 (inactive),0.462 (inactive)
O=C1C=C(c2ccccc2)C(=O)C2=C1CC([C@H]1Oc3ccccc3S(=O)(=O)N3CCC[C@@H]13)=CC2,-0.0015 (inactive),-0.0733,-3.16,-3.85 (inactive),0.079 (inactive),0.334 (inactive)
C=CC[C@@]12N=C(c3ccc(OCCCO)cc3)O[C@@H]1c1ccccc1N(CCC)C2=O,2.48 (inactive),0.759,-2.25,-4.8 (inactive),0.291 (inactive),0.58 (inactive)
